An excerpt weighted towards active compounds, which were near 4.2% of everything screened.
SW480 rereplic – DNA re-replication induction in SW480 cells | SW480 DNA re-replication, Hoechst DNA content imaging, 48 h | Potency, µM (top dose mostly 46.1 µM), without a hit: at the highest dose re-replication activation, most hits filed as activators | hit rate 1.8% among 340,000; further: % of control where 0% means no effect; nearly all actives have a fitted effect of over 55% in size
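SW480 cells exposed to compounds for 48 hr at 37 C, 5% CO2, then Hoechst-stained 40 min. Nuclear DNA content imaged by fluorescence scanning (405 nm excitation, 500-530 nm emission); re-replication scored as increased high-intensity nuclei.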
Mito fusion act – mitochondrial division inhibition or fusion activation; S. cerevisiae fusion-defective mutant growth rescue, CellTiterGlo 48 h; Potency, µM (top dose mostly 46.1 µM), without a hit: top-dose growth rescue (activation), actives largely listed as activators; hit rate 0.23% among 320,000; AID 485298; further: % of control where 0% means no effect; nearly all actives have a fitted effect of over 45% in size
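Luminescent cell viability in 1536-well qHTS format served as the measure of rescued growth in ts fusion-mutant S. cerevisiae cultured on non-fermentable YPEG for 48 hours at 37C.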
MCF10A rerep – DNA re-replication induction in MCF 10a cells; AID 624296; hit rate 2.9% among 350,000; Potency, µM (series often up to 46.1 µM), for the others: at the top dose activity, positive = re-replication, hits mostly activators; MCF 10A DNA re-replication, Hoechst nuclear intensity, 48 h; further: % of control where 0% means no effect; nearly all actives have a fitted effect of over 50% in size
A-T KAP1 phos – candidate therapy for ataxia-telangiectasia; AID 485349; hit rate 0.19% among 320,000; F2112 A-T fibroblasts, KAP-1 phosphorylation AlphaLISA; neocarzinostatin DNA damage 30 min before lysis; Potency, µM (series often up to 57.5 µM), for the others: at the highest dose activation, hits mostly activators; further: % of control where 0% means no effect; nearly all actives have a fitted effect of over 45% in size
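hTERT-immortalized A-T patient fibroblasts (F2112), 500 cells/well in OPTI-MEM, 1% FBS, got compounds for 60 min, then NCS for 30 min at 37C. Lysates were then assayed for phospho-KAP-1 by AlphaLISA (anti-pKAP1 donor, anti-KAP1 acceptor beads), 6 hr at 25C.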
Integrin act MD – activates integrin-mediated alleviation for muscular dystrophy; alpha7betagal myoblasts, beta-gal FDG fluorescence, 48 h; Potency, µM (doses to about 38.3 µM), for inactives: at the top dose activation, actives largely listed as activators; hit rate 0.064% among 350,000;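 further: 100% = response of the positive control SU9516; nearly all actives have a fitted effect of over 60% in size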
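alpha7betagal+/- myoblasts (passage 13, 250/well) treated 48 h at 37C with compounds at 1:260 dilution of DMSO stock. Lysed, then beta-galactosidase activity read as FDG fluorescence (ex 480/em 540) after 30 min, with pre-read for autofluorescence.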
* = called active by the depositor; ? = inconclusive; / = no result shown; [ ] = remark or other dose. The call rests on the fitted dose curve; in most records, active means well fitted activation curve with a large enough effect; inconclusive means small, poorly fitted or top-dose-only effect; inactive means no such curve, though single readings can be large or run the other way. Potency means the concentration at half of the fitted maximal effect.

SMILES | SW480 rereplic | Mito fusion act | MCF10A rerep | A-T KAP1 phos | Integrin act MD
O=C(Nc1cccc(NC(=O)c2cc([N+](=O)[O-])ccc2Cl)n1)c1cc([N+](=O)[O-])ccc1Cl | ? | / | 6.5µM* | / | -21%
Cc1ccc(-c2cc([C@H]3[C@@H]4C=CCC[C@@]4(C)C(=O)N3Cc3ccccc3)ccc2F)cc1 | ? | -42% | 5% | 13% | -7%
Cc1cc(=O)c2c(o1)C(=O)c1occc1C2=O | ? | / | ? | / | -42%
CCc1cc(Cn2nc(-c3ccccc3)cc2C(=O)NCC2CC2)on1 | -1% | 11% | 0.15µM* | 6% | 1%
COc1ccc(N/C=C\C(=O)c2ccc3c(c2)OCO3)cc1 | -2% | 2% | 17% | -6% | 24%
COc1cccc(OCCCn2ccnc2)c1 | -4% | -5% | 2% | 3% | 3%
CCC/C(O)=C1\C(=O)CC(C)(C)CC1=Nc1ccc(OC)cc1OC | 18µM* | 10% | 21µM* | 5% | -22%
Nc1nonc1-n1nnc(C(=O)N/N=C/c2ccc(OCc3ccc(F)cc3)cc2)c1COc1ccccc1 | 15µM* | 9% | ? | -20% | ?
O=C1/C(=C\c2ccc3c(c2)OCO3)CCC/C1=C/c1ccc2c(c1)OCO2 | -2% | -8% | 12µM* | 6% | -48%
COc1ccc(-c2csc(NC(=O)CSc3nnc(Nc4ccccc4C)s3)n2)cc1 | 5.8µM* | -4% | ? | 4% | -16%
O=C(O)c1ccc(N2CCCCCC2)c(N2C(=O)c3ccccc3C2=O)c1 | -7% | -1% | -6% | 0% | 9%
Nc1ccc(C#Cc2ccc3c(=O)c4ccccc4oc3c2)cc1 | 16µM* | 0% | ? | 18% | 27%
C/C(=N/NC(=O)c1cc(-c2ccccc2)nc2c(Cl)cccc12)c1cccnc1 | 12% | 5% | 5% | 13% | -31%
O=C(COc1cccc(-n2cnnn2)c1)Nc1ccc([N+](=O)[O-])cc1 | 1% | -5% | 14% | -1% | -11%
c1ccc(-c2ccc(C3=Nn4c(nnc4-c4cc(-c5ccccc5)n[nH]4)SC3)cc2)cc1 | ? | -7% | 15µM* | -1% | -63%
CC(C)(C)C(=O)Nc1nnc(SCc2ccc(F)cc2)s1 | -15% | 9% | -1% | -2% | 12%
COc1ccc(NC(=O)N(C)C[C@@H]2OCc3cnnn3CCCC(=O)N([C@H](C)CO)C[C@@H]2C)cc1 | / | / | / | / | 16%
CC(C)CNS(=O)(=O)c1ccc(CCC(=O)O)cc1 | -2% | -2% | 20% | 6% | 11%
Cc1ccc(C(C(=O)NC2CCCCC2)N(Cc2cccnc2)C(=O)c2csnn2)cc1 (stereo not drawn) | -12% | 8% | 1% | 0% | -1%
O=C(O)Cn1cc(C(=S)N2CCCCC2)c2ccccc21 | -12% | 1% | 0.58µM* | -1% | 5%
O=C(Cc1c(F)cccc1Cl)Nc1ccccc1N1CCCCC1 | -672%[1.84 µM] | -4% | ? | 4% | 16%
CC(C)CN1CCC(CN2CCNC(=O)C2=O)CC1 | 102% | / | -1% | / | 9%
COc1ccccc1-c1coc2c(CN3CCCCC3C)c(O)ccc2c1=O (stereo not drawn) | -2% | -2% | 0% | 0% | 9%
CCC1CSC(Nc2ccc(C(=O)/C=C/c3ccc(Br)cc3)cc2)=N1 (stereo not drawn) | ? | 23% | 16µM* | / | -68%
Cc1ccc(S(=O)(=O)Nc2ccc(O)c3cccnc23)cc1 | 23µM* | -11% | ? | -3% | -21%
SMILES | SW480 rereplic | Mito fusion act | MCF10A rerep | A-T KAP1 phos | Integrin act MD
Cc1ccc(C(=O)COC(=O)COc2ccccc2[N+](=O)[O-])s1 | -4% | 4% | -6% | 2% | -9%
CCOC(=O)C1(Cc2cccc(Cl)c2)CCCN(C(=O)c2ccoc2C)C1 (stereo not drawn) | 16µM* | 5% | ? | -9% | -32%
COc1ccc(/C=C/C(=O)c2cc(Cl)cc(Cl)c2O)c(OC)c1 | -72% | -4% | 6% | -8% | 14%
CCN(CC)c1ccc(/C=N/Nc2nc3ccccc3[nH]2)c(O)c1 | 2.1µM* | -2% | 18µM* | 1% | -64%
CCN1CCN(CCCNC(=O)c2ccc(/C=C3/Sc4ccccc4N(Cc4ccccc4F)C3=O)cc2)CC1 | 16µM* | -1% | 15µM* | -5% | -59%
COc1cc(/C=C/[N+](=O)[O-])ccc1OCc1cccc(C(=O)O)c1 | ? | -2% | 10µM* | 5% | 0%
Cn1cc(C(c2ccccc2OCC(=O)O)c2cn(C)c3ccccc23)c2ccccc21 | -84% | -1% | ? | -2% | -7%
CC1=CC(C)[C@H](/C=N/n2c(=O)[nH]c3c([nH]c4ccc(C)cc43)c2=O)C(C)C1 (stereo partly drawn) | ? | 4% | 9.2µM* | 1% | 3%
CCOC(=O)c1nn(-c2ccccc2C)c2nc(-c3ccc(Cl)cc3)c(C#N)c(=O)n12 | ? | 8% | 1% | -2% | -4%
Cc1ccc(S(=O)(=O)Nc2cc(=O)[nH]c(SCc3ccc(Cl)cc3)n2)cc1 | -71% | 0% | 18µM* | 6% | -23%
O=C(NCc1ccccn1)c1ccc(CNS(=O)(=O)c2cccc(Cl)c2)cc1 | -5% | -4% | -9% | 5% | 20%
O=C1N/C(=C/c2ccc(N3CCOCC3)o2)C(=O)N1c1cccc(Cl)c1 | 4.6µM* | 0% | ? | -7% | -29%
O=C(CCCCl)Nc1nc(-c2ccc3c(c2)OCCO3)cs1 | 5% | -4% | 12% | 0% | -31%
COc1ccc(O)c(C(=O)c2cc(SCC(=O)O)c3nc4sc5c(c4c(=O)n3c2)CCCC5)c1 | 6% | 13% | 0% | -10% | -2%
Cc1ccc2oc(-c3ccc(C)c(NC(=O)Cc4cccs4)c3)nc2c1 | -38% | -3% | 2% | 7% | 1%
O=C(N/N=C/c1cccs1)c1cc(-c2ccncc2)nc2ccccc12 | ? | 1% | ? | -27% | -14%
O=C(NCCOc1ccc2ccccc2c1)c1cncc(Br)c1 | -1% | 2% | -1% | -18% | -24%
C=CCOc1c(/C=N\NC(N)=O)cccc1OC | ? | 9% | 12% | 1% | 11%
CCC1=Nc2cc(C(=O)NCc3cccnc3)ccc2Sc2ccc(C)cc21 | 3.7µM* | -4% | 2.3µM* | -2% | -12%
O=C(Nc1cc(S(=O)(=O)N2CCOCC2)ccc1Cl)c1cc([N+](=O)[O-])ccc1Cl | 12µM* | / | 81% | 11% | -71%
COc1ccc(N2C(=O)C(CC(=O)Nc3ccc(F)cc3)N(CCc3ccc(OC)c(OC)c3)C2=O)cc1 (stereo not drawn) | -1% | 10% | 7% | 2% | -2%
CC(NC(=O)c1c(O)c2ccccc2n(C)c1=O)c1ccccc1 (stereo not drawn) | 23µM* | -4% | 18% | 6% | 0%
